Reference: PubChem BioAssay (NCI)
The panel holds about 83,000 compounds, 20% with a hit somewhere; the sample as a whole holds those more often.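 Single-dose data. Exposure time 48 hours. Values below 10 considered active.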 Activity calls are given as the source filed them.

system: NCI-H460 lung; assay: NCI-60 one-dose screen, 48 h (100 = growth as untreated, 0 = no growth, -100 = all killed); settings: 10 µM unless noted
Description: Growth inhibition of the NCI-H460 human Non-Small Cell Lung tumor cell line is measured as a screen for anti-cancer activity. Cells are grown in 96 well plates and exposed to the test compound for 48 hours. Compounds are tested at a single concentration, which is 10^-5 M for most compounds. The reported endpoint is percent growth (GI% or GIPRCNT), where numbers from 0 - 100% represent growth inhibition, and numbers from -100% - 0 represent cell death. For example, a value of 40 represents 60% growth inhibition. A value of 0 means no net growth occurred over the course of the experiment. A value of -40 indicates 40% of cells at the beginning of the experiment died by the end of the experiment. A value of -100 means all cells are dead at the end of the experiment.
NCI-60 Human Tumor Cell Lines Screen was performed using the standard one-dose NCI protocol, which is described in more detail at https://dtp.cancer.gov/discovery_development/nci-60/default.htm.
Compounds with GIPRCNT values below 10 were considered active. Activity score was based on GIPRCNT using the following formula: […]
Score is 0 for GIPRCNT values of 100 or above, 50 for GIPRCNT values of 0, and 100 for GIPRCNT values of -100.

Row | Structure (SMILES) | growth
1 | Cn1nc(C(F)(F)F)cc1-c1cc(Cl)c(COc2ccc(Cl)cc2)c(-c2ccc(Cl)c(C(F)(F)F)c2)c1O | -48.1% (active)
2 | O=c1[nH]n(C(=S)N/N=C/c2ccccc2Cl)c(=O)c2ccccc12 | 14.5% (inactive)
3 | CCOC(=O)C(N=Nc1ccc(S(=O)(=O)N=C(N)N)cc1)C(C)=O (stereo not given) | 109% (inactive)
4 | COc1ccc2c(c1)C(=N/N=C(\C)c1ccc(OC)c(S(N)(=O)=O)c1)C(=O)N2 | 101% (inactive)
5 | Cc1ccc(-n2c(-c3cc4ccccc4nc3Cl)noc2=O)cc1 | 90.6% (inactive)
6 | CC(C)CSc1nc(NCCc2c[nH]c3ccccc23)c(C#N)c(-c2ccc(Cl)cc2)n1 | 30.3% (inactive)
7 | COc1ccc(C2=NN(c3ccccc3)C(c3ccc(OCc4ccccc4)c(OC)c3)C2)cc1OC (stereo not given) | 104% (inactive)
8 | C=CC(=O)Nc1ccc(C)c(Oc2ccc(Cl)cc2)c1 | 20.5% (inactive)
9 | COc1ccc2[nH]c(O)c(N=NC(=O)Cn3c(-c4ccccc4)nc4cc(C)ccc43)c2c1 | 44.3% (inactive)
10 | CCOC(=O)C1=C(N)N(c2ccccc2)C2=C(C(=O)CC(C)(C)C2)C1c1ccc(Cl)cc1Cl (stereo not given) | 18.3% (inactive)
11 | CC12CC[C@@H]3[C@]4(C)COC(c5cn[nH]c5-c5ccc(Br)cc5)O[C@@H]4CC[C@@]3(C)[C@@H]1CC(C1=CCOC1=O)O2 (stereo not given in full) | 35.4% (inactive)
12 | O=C1N/C(=N\c2nccs2)S/C1=C\C=C/c1ccccc1 | 26.4% (inactive)
13 | CCCCCCn1c(O)c(N=Nc2nc(-c3cc4ccccc4oc3=O)cs2)c2ccccc21 | 5.99% (active)
14 | N/C(=N\c1nc2ccccc2s1)NC(=O)Nc1ccccc1Br | -26.1% (active)
15 | Cn1cc(-c2nnc(N)nc2-c2c[nH]c3ccccc23)c2cccnc21 | 15.2% (inactive)
16 | Cn1cc(-c2cc3nc(-c4cn(C)c5ncccc45)cc(N)n3n2)c2cc(Cl)ccc21 | -70% (active)
17 | Cc1occc1C(=O)NN1C(=O)/C(=C/C=C/c2ccc([N+](=O)[O-])o2)SC1=S | -51.6% (active)
18 | CC(=O)Nc1ccc(-n2cnc3cc(-c4ccc(O)cc4)ccc32)cc1C(F)(F)F | 9.22% (active)
19 | CCCCCCCCOc1cccc(S(=O)(=O)Nc2ccc(C)cc2C(=O)O)c1 | 98.4% (inactive)
20 | CCCCOc1ccc(NC(=O)c2sc3nc(C)ccc3c2N)cc1 | 7.45% (active)

Row | Structure (SMILES) | growth
21 | CN(C)CCn1c2ccccc2c2nc3ccc([N+](=O)[O-])cc3nc21 | 4.86% (active)
22 | C#CCOc1ccc(/C=N/Nc2nc(-c3ccc(F)cc3)cs2)cc1OC | 77.4% (inactive)
23 | CC1(C)CC[C@]2(C(=O)O)CC[C@]3(C)C(=CCC4[C@@]5(C)C[C@@H](O)[C@@H]6OC(c7ccco7)OC[C@@]6(C)C5CC[C@]43C)C2C1 (stereo not given in full) | 19.8% (inactive)
24 | COc1cc2oc(-c3cccc(C(=O)Nc4ccc(Cl)cc4)c3)cc(=O)c2c(OCCNC(=O)[C@@H](N)CCC(=O)O)c1OC | 63.2% (inactive)
25 | C=C1CC[C@@H]2[C@]3(C)COC(c4cn(-c5ccccc5)nc4-c4cccc([N+](=O)[O-])c4)O[C@@H]3CC[C@@]2(C)[C@@H]1C/C=C1/C(=O)OC[C@H]1O (stereo not given in full) | 2.24% (active)
26 | C#C[C@]1(O)CC[C@H]2[C@@H]3CC=C4c5sc(-c6ccc([N+](=O)[O-])cc6)nc5CC[C@]4(C)[C@H]3CC[C@@]21C | -47.9% (active)
27 | COCOc1cc2oc(C(=O)N[C@@H](Cc3ccccc3)C(O)C(=O)NCc3ccccc3)c(C)c(=O)c2cc1OCOC (stereo not given in full) | 9.45% (active)
28 | COc1cc(C2CC(c3cc(OC)c(OC)c(OC)c3)=NN2c2ccccc2)ccc1OCc1ccc(C)cc1 (stereo not given) | 99.3% (inactive)
29 | COc1cc(C2CC(c3cc(OC)c(OC)c(OC)c3)=Nc3c(N)nc(N)nc3N2)ccc1Oc1nc(NCCO)nc(N2CCOCC2)n1 (stereo not given) | 106% (inactive)
30 | CCN1CCN(Cc2ccc(C(=O)Nc3cccc(C#Cc4cccc5[nH]nc(N)c45)c3)cc2C(F)(F)F)CC1 | -39.2% (active)
31 | COc1cc(C2CC(c3cc(OC)c(OC)c(OC)c3)=NN2C(C)=O)ccc1OCc1ccc(F)cc1 (stereo not given) | 49% (inactive)
32 | COc1ccc(C(=O)/C=C/c2ccc(OCc3ccc(F)cc3)c(OC)c2)cc1OC | 14.8% (inactive)
33 | O=C(O)c1ccc(-c2ccc(/C=N/NC(=O)c3[nH]c4ccc(Br)cc4c3-c3ccccc3)s2)cc1 | 0.163% (active)
34 | NS(=O)(=O)c1ccc(N=Nc2c(O)n(CC(=O)Nc3ccccc3)c3ccccc23)cc1 | 4.09% (active)
35 | C#CCOc1cc(N(CC)CC)ccc1C(C(=O)NC(C)(C)C)N(C(=O)C1CCc2cc(F)ccc2O1)c1cc(C)cc(C)c1 (stereo not given) | 30.4% (inactive)
36 | Cc1ccc(/C=C/c2n(Cc3ccc4ccccc4c3)c3ccccc3[n+]2Cc2ccc3ccccc3c2)cc1 | -77.4% (active)
37 | Cc1ccc(C2=NN(c3nc(-c4cc5ccccc5oc4=O)cs3)C(c3ccc(C)cc3)C2)cc1 (stereo not given) | 120% (inactive)
38 | Cc1ccc(C(SCCNCc2cc(N(C)C)ccn2)(c2ccccc2)c2ccccc2)cc1 | -26.6% (active)
39 | COc1ccc(NC(=O)[C@H](CO)NC(=O)OC(C)(C)C)cc1C(=O)Nc1cccc(C2CC(=O)c3c(cc(OC)c(OC)c3OC)O2)c1 (stereo not given in full) | 55.3% (inactive)
40 | C[C@H]1CN(C(=O)c2ccc3c(NNC(=O)c4ccncn4)nc4cc(F)c(F)cc4n23)CCN1 | 6.66% (active)
